The text below walks through data of the supplement of paper PMC6135742.

Structures are written as SMILES. “And” between values parts separate entries of the source, which are not always exact repeats. Equal values may be shown once. Where a name gives a salt, the structure may show the parent alone. ± gives the standard deviation of the averaged measurements. The full ranking holds about 2,600 compounds; the median of “total cell number (DAPI+ nuclei) relative to DMSO vehicle control” is about -1.4, and the lowest 2% start at about -23. The full list was thinned out, with the lowest values kept by preference.

The subject of the assay is jimpy (Plp1 jimpy) mouse iPSC-derived oligodendrocyte progenitor cells. As to the kind of experiment: total cell number (DAPI+ nuclei) relative to DMSO vehicle control (SDs above negative control mean); higher = more surviving cells. The settings on record: 10 µM; 3 days.
As for `COc1cc2nc(N3CCCN(C)CC3)nc(NC3CCN(Cc4ccccc4)CC3)c2cc1OC`, the total cell number was -10.1 and -15.2. For `COc1cc2/c(=N/c3ccc(Br)cc3F)nc[nH]c2cc1OCC1CCN(C)CC1` [Vandetanib (ZD6474)] the value was -26.7.

The compound `COc1ccc(C[C@H](NC(=O)[C@H](C)NC(=O)CN2CCOCC2)C(=O)N[C@@H](Cc2ccccc2)C(=O)[C@@]2(C)CO2)cc1` displayed a total cell number of -12.1. For `CC(C)(N)c1ncc(-c2ccc(OC(F)(F)F)cc2)[nH]1` the value was -3.28.

`Oc1cccc(-c2nc(N3CCOCC3)c3oc4ncccc4c3n2)c1` had a total cell number of -21. To `N#CC(C#N)=C(N)/C(C#N)=C/c1cc(O)c(O)c(O)c1` [Tyrphostin 51] belongs -1.44. `Fc1cc(-c2cccc3ncc(-c4cnn(C5CCNCC5)c4)nc23)cc(F)c1CN1CCOCC1` yielded a total cell number of -12.4.

Consider `C[C@@H](Oc1cc(-c2cnn(C3CCNCC3)c2)cnc1N)c1c(Cl)ccc(F)c1Cl`, for which the total cell number is -27.1. For `C[C@H](Oc1cc(-c2cnn(C3CCNCC3)c2)cnc1N)c1c(Cl)ccc(F)c1Cl` [(S)-crizotinib] the value was -15.7; for `C=CCc1cccc(/C=N/NC(=O)CN2CCN(Cc3ccccc3)CC2)c1O`, -9.01 ± 1.4.

As for `O=C(Nc1ccc(S(=O)(=O)Nc2ccccc2Cl)c(Cl)c1)c1ccccn1`, the total cell number was found to be 0.173. `O=c1cc2c(=O)oc3cc(O)c(O)oc3c2c(O)c1O` [Galloflavin potassium] displayed a total cell number of -1.51. To `CN1CCN(C(=O)c2cc3cc(Cl)ccc3[nH]2)CC1` belongs -2.98; to `Cc1[nH]c(/C=C2\C(=O)Nc3ccc(S(=O)(=O)Cc4c(Cl)cccc4Cl)cc32)c(C)c1C(=O)N1CCC[C@@H]1CN1CCCC1`, -27.2. Consider `Cc1[nH]c(/C=C2\C(=O)Nc3ccc(S(=O)(=O)N(C)c4cccc(Cl)c4)cc32)c(C)c1C(=O)N1CCN(C)CC1`, for which the total cell number was -26.7. Take `CC(C)C[C@H](NC(=O)[C@H]1O[C@@H]1C(=O)O)C(=O)NCCCCN=C(N)N`: the total cell number was -3.4 ± 0.35. Compound `CN1[C@@H]2CC[C@H]1C[C@@H](OC(=O)C(O)c1ccccc1)C2` (mixture of isomers) [DL-Homatropine hydrobromide] came in with a total cell number of 0.0407. With `Cc1nc(NC(=O)N2CCC[C@H]2C(N)=O)sc1-c1ccnc(C(C)(C)C(F)(F)F)c1`, the total cell number is -10.3. Compound `COc1cc(C(O)C(=O)O)ccc1O` (racemic) [(±)-Vanillylmandelic acid] had a total cell number of -0.443. For `CC(=O)Nc1nc(C)c(-c2ccc(Cl)c(S(=O)(=O)NCCO)c2)s1` the value was -15.8; for `C[C@H](c1ccc(F)cc1CCCC(=O)O)N(c1cc(F)ccc1F)S(=O)(=O)c1ccc(Cl)cc1`, -4.06; for `COc1cc(OC)cc(-c2cc3cnc(N)nc3nc2NC(=O)NC(C)(C)C)c1`, -5.24.

On to `CCN(CC)CCCCCCCCOC(=O)c1cc(OC)c(OC)c(OC)c1` [TMB-8 hydrochloride], for which the total cell number was found to be 2.1.

As for `CCN(CC)CCCCNc1ncc2cc(-c3cc(OC)cc(OC)c3)c(NC(=O)NC(C)(C)C)nc2n1`, the total cell number is -24.8. The compound `C=C1CC[C@@H]2[C@](C)(CO)[C@H](O)CC[C@@]2(C)[C@@H]1C/C=C1/C(=O)OC[C@H]1O` [Andrographolide] gave a total cell number of -9.57. The compound `C=CC(=O)Nc1ccc2ncnc(Nc3cccc(Br)c3)c2c1` had a total cell number of -13.1. Compound `N[C@@H](Cc1ccc(F)cc1)C(=O)O` [p-Fluoro-L-phenylalanine] had a total cell number of -1.39. In turn, `Cc1ccc([N+](=O)[O-])cc1S(=O)(=O)N(C)/N=C/c1cnc2ccc(Br)cn12` returned a total cell number of -25.8.

Consider `O=C(O)C1=CO[C@@H](O[C@@H]2O[C@H](CO)[C@@H](O)[C@H](O)[C@H]2O)[C@@H]2C(CO)=CC[C@H]12` [Geniposidic acid], for which the total cell number is -0.368.

`COc1ccc(S(=O)(=O)Nc2nc(-c3cccc([N+](=O)[O-])c3)cs2)cc1OC` yielded a total cell number of -0.431. Consider `O=C(c1cc(O)c(O)c([N+](=O)[O-])c1)c1ccccc1F`, for which the total cell number stood at 0.768. `CN(C)CC[C@H](CSc1ccccc1)Nc1ccc(S(=O)(=O)NC(=O)c2ccc(N3CCN(Cc4ccccc4-c4ccc(Cl)cc4)CC3)cc2)cc1[N+](=O)[O-]` registered a total cell number of -23.1. In turn, `CC1(C)CCC(CN2CCN(c3ccc(C(=O)NS(=O)(=O)c4ccc(NCC5CCOCC5)c([N+](=O)[O-])c4)c(Oc4cnc5[nH]ccc5c4)c3)CC2)=C(c2ccc(Cl)cc2)C1` had a total cell number of -3.38. To `CC1(C)CCC(c2ccc(Cl)cc2)=C(CN2CCN(c3ccc(C(=O)NS(=O)(=O)c4ccc(N[C@H](CCN5CCOCC5)CSc5ccccc5)c(S(=O)(=O)C(F)(F)F)c4)cc3)CC2)C1` [ABT-263 (Navitoclax)] belongs -16.7. For `CCOC(=O)c1c(CSc2ccccc2)n(C)c2cc(Br)c(O)c(CN(C)C)c12` [Arbidol HCl] the value was -4.97; for `COC(=O)C1=C(C)NC(C)=C(C(=O)OCCN2CCN(C(c3ccccc3)c3ccccc3)CC2)C1c1cccc([N+](=O)[O-])c1` (stereo unspecified) [Manidipine], -13; for `COC(=O)C1=C(C)NC(C)=C(C(=O)OCCN2CCN(C(c3ccccc3)c3ccccc3)CC2)C1c1cccc([N+](=O)[O-])c1` (stereo unspecified) [Manidipine 2HCl], -11.4. `C=CCN1CCc2cc(O)c(O)cc2C(c2ccccc2)C1` (racemic) registered a total cell number of -1.7. Regarding `C[C@@]1(C(=O)Nc2ccc(F)nc2)CCCN1c1nc(Nc2cc(C3CC3)n[nH]2)c2cccn2n1`, the total cell number is -24.7. For `O=C(COc1cccc2c(=O)[nH]ccc12)c1ccccc1` the value was -0.123; for `CCc1ccc2c(-c3cccc(Cl)c3)nc(=O)n(CC)c2n1`, 0.722.

On to `CC(C)NC[C@@H](C(=O)N1CCN(c2ncnc3c2[C@H](C)C[C@H]3O)CC1)c1ccc(Cl)cc1`, for which the total cell number is -8.76. With `COc1ccc(C2=N[C@@H](c3ccc(Cl)cc3)[C@@H](c3ccc(Cl)cc3)N2C(=O)N2CCNC(=O)C2)c(OC(C)C)c1` [Nutlin-3], the total cell number was -23.5.

The compound `C=C1C(=O)O[C@@H]2/C=C(\C)CC/C=C(\C)CC[C@@H]12` [Costunolide] came in with a total cell number of -21. Take `CN1CCN(c2ccc3nc(-c4c(N)c5c(F)cccc5[nH]c4=O)[nH]c3c2)CC1` [Dovitinib (TKI-258) Dilactic Acid]: the total cell number was -12.1. To `CN1CCN(c2ccc3nc(-c4c(N)c5c(F)cccc5[nH]c4=O)[nH]c3c2)CC1` [Dovitinib (TKI-258, CHIR-258)] belongs -25.7. For `COc1cc(CCc2cc(NC(=O)c3ccc(N4CC(C)NC(C)C4)cc3)n[nH]2)cc(OC)c1` (stereo unspecified) the value was -10.9. For `NC/C=C/C(=O)O` [(E)-4-amino-2-butenoic acid] the value was -1.89. In turn, `CC(C)NCC(O)COc1cccc2ccccc12` (racemic) [(±)-Propranolol hydrochloride] came in with a total cell number of -1.57. For `c1ccc(-c2[nH]ncc2-c2ccnc3ccccc23)nc1` the value was -2.66. To `OC[C@H]1O[C@H]([S-])[C@H](O)[C@@H](O)[C@@H]1O.[Au+]` [Aurothioglucose] belongs -2.94; to `O=C(c1ccc(/C=C/c2n[nH]c3ccccc23)cc1)N1CCNCC1`, -13.2. To `COCC[n+]1c2c(n(Cc3cnccn3)c1C)C(=O)c1ccccc1C2=O` [YM155 (Sepantronium Bromide)] belongs -27.7; to `Cc1ccc2c(c1)C(=O)C1(O)CCN(c3ccccc3)C1=N2` (single isomer, unassigned; (-)) [(-)-Blebbistatin], -14.8; to `CNC(=O)CN1CCC(Oc2cc3c(Nc4cccc(Cl)c4F)ncnc3cc2OC)CC1` [AZD8931 (Sapitinib)], -10.1. Compound `CN1CCN(CCOc2cc(OC3CCOCC3)c3c(Nc4c(Cl)ccc5c4OCO5)ncnc3c2)CC1` [Saracatinib (AZD0530)] showed a total cell number of -22.8. For `Cc1ccc(Sc2cncc3sc(C(N)=O)cc23)cc1` the value was 0.0291; for `O=C(Nc1ccccc1)N1CCN(c2nc(-c3ccccc3)ns2)CC1`, 0.543; for `CC(C)C[C@H](C(=O)O)c1cc(-c2ccc(C(F)(F)F)cc2)cc(-c2ccc(C(F)(F)F)cc2)c1`, 10.7. In turn, `COc1ccccc1CN[C@H]1CCCN[C@H]1c1ccccc1` had a total cell number of -1.93. To `CCCCCCCCCCCCCCCCn1cc[n+](Cc2ccccc2)c1C` belongs -16.7; to `CCCCCN(CCCOC)C(=O)C(CCC(=O)O)NC(=O)c1ccc(Cl)c(Cl)c1` (stereo unspecified) [Loxiglumide], -0.322; to `CC[C@@H]1C(=O)N(C)c2cnc(Nc3ccc(C(=O)N[C@H]4CC[C@H](N5CCN(CC6CC6)CC5)CC4)cc3OC)nc2N1C(C)C` [Volasertib (BI 6727)], -14.6. To `CC[C@@H]1C(=O)N(C)c2cnc(Nc3ccc(C(=O)NC4CCN(C)CC4)cc3OC)nc2N1C1CCCC1` belongs -26.1; to `COc1cc(OC2CCN(C)CC2)ccc1Nc1ncc2c(n1)n(C1CCCC1)c(=O)n2C`, -7.07. For `CN1C2=CC(=O)/C(=N\NC(N)=O)C=C2CC1S(=O)(=O)O` (stereo unspecified) [Carbazochrome sodium sulfonate (AC-17)] the value was -0.411; for `CC1=C(C(=O)OC(C)C)C(c2cccc([N+](=O)[O-])c2)C(C(=O)OC2CN(C(c3ccccc3)c3ccccc3)C2)=C(N)N1` (stereo unspecified) [Azelnidipine], -12.3; for `CNCc1cc(-c2ccccc2F)n(S(=O)(=O)c2cccnc2)c1`, -1.01. The compound `CNC(=O)c1cc(Oc2ccc(NC(=O)Nc3ccc(Cl)c(C(F)(F)F)c3)c(F)c2)ccn1` [Regorafenib (BAY 73-4506)] returned a total cell number of 0.684. For `Cc1cc(Nc2ncc(Cl)c(Nc3ccccc3S(=O)(=O)C(C)C)n2)c(OC(C)C)cc1C1CCNCC1` the value was -16.3; for `C=CC(=O)Nc1cccc(Oc2nc(Nc3ccc(N4CCN(C)CC4)cc3OC)ncc2Cl)c1`, -24.9; for `Cn1c(=O)c(-c2c(Cl)cccc2Cl)cc2cnc(Nc3ccc(N4CCOCC4)cc3)nc21`, -9.85. For `C=CC(=O)Nc1cccc(Sc2nc(Nc3ccc(N4CCN(C)CC4)cc3)ncc2Cl)c1`, the total cell number is -26.9. `C=CC(=O)Nc1cccc(Nc2nc(Nc3ccc(Oc4ccnc(C(=O)NC)c4)cc3)ncc2F)c1`: the total cell number was -15.

As to `CNC(=O)c1ccccc1Nc1nc(Nc2ccc(N3CCOCC3)cc2OC)ncc1Cl`, the total cell number was -12.2. To `COc1cc(N2CCC(N3CCN(C)CC3)CC2)ccc1Nc1ncc(Cl)c(Nc2ccccc2S(=O)(=O)C(C)C)n1` belongs -27.1; to `C=CC(=O)Nc1cccc(Oc2nc(Nc3ccc(N4CCN(C)CC4)cc3)ncc2Cl)c1`, -26.9.

`Cc1cnc(Nc2ccc(N3CCN(C)CC3)cc2)nc1Nc1cccc(S(=O)(=O)NC(C)(C)C)c1` had a total cell number of -12.1.

In the case of `CCC(=O)Nc1cccc(Oc2nc(Nc3ccc(N4CCN(C)CC4)cc3OC)ncc2Cl)c1`, the total cell number was -15.2. `C=CC(=O)Nc1cccc(Nc2nc(Nc3ccc(N4CCN(C(C)=O)CC4)cc3OC)ncc2C(F)(F)F)c1` returned a total cell number of -15.5. `C=CCn1c(=O)c2cnc(Nc3ccc(N4CCN(C)CC4)cc3)nc2n1-c1cccc(C(C)(C)O)n1` came in with a total cell number of -14.6.
